# Measured values taken from PubChem BioAssay (NCI).
# Several values for one entry are separate records, joined by “and”; a condition that tells them apart may be missing. Identical values can stand only once. The panel holds about 83,000 compounds, 20% with a hit somewhere; the sample as a whole holds those more often.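 Results are percent growth after 48 hours of single-concentration exposure. 100 means growth as in untreated cells, lower positive values show inhibition; negative values down to -100 show cell death.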 Unmarked numbers belong to inactive results. Activity calls are given as the source filed them.
# Tested on: HCT-15 colon
# Assay: NCI-60 one-dose screen, 48 h (100 = growth as untreated, 0 = no growth, -100 = all killed)
# Settings: 10 µM
# Protocol: Growth inhibition of the HCT-15 human tumor cell line is measured as a screen for anti-cancer activity. Cells are grown in 96 well plates and exposed to the test compound for 48 hours. Compounds are tested at a single concentration, which is 10^-5 M for most compounds. The reported endpoint is percent growth (GI% or GIPRCNT), where numbers from 0 - 100% represent growth inhibition, and numbers from -100% - 0 represent cell death. For example, a value of 40 represents 60% growth inhibition. A value of 0 means no net growth occurred over the course of the experiment. A value of -40 indicates 40% of cells at the beginning of the experiment died by the end of the experiment. A value of -100 means all cells are dead at the end of the experiment.
# NCI-60 Human Tumor Cell Lines Screen was performed using the standard one-dose NCI protocol, which is described in more detail at https://dtp.cancer.gov/discovery_development/nci-60/default.htm.
# Compounds with GIPRCNT values below 10 were considered active. Activity score was based on GIPRCNT using the following formula: […]
# Score is 0 for GIPRCNT values of 100 or above, 50 for GIPRCNT values of 0, and 100 for GIPRCNT values of -100.
row,Compound,growth
1,CC(=O)O[C@@H]1[C@@H]2O[C@H]2[C@@](C)(O)C(=O)[C@@H](C)C/C=C/[C@H]2[C@@H]3O[C@]3(C)[C@@H](C)C3[C@H](Cc4ccccc4)NC(=O)[C@@]312 (stereo not given in full),54.1%
2,CN(CCF)/N=N/c1nc[nH]c1C(N)=O,57.6%
3,CC1=C2C(=C[C@@](C)(C=O)[C@@H]2O)C(=O)[C@](C)(O)C12CC2,6.02% (active)
4,CC(=O)O[C@@H]1C[C@H]2O[C@@H]3C=C(C)CC[C@]3(C)[C@]1(C)[C@]21CO1,3.87% (active)
5,COc1cc(C)c(-c2ccc(OC)c(=O)cc2C)c(OC)c1OC,12% and 101%
6,CC(C)(O)/C=C/C(=O)[C@](C)(O)[C@H]1[C@H](O)C[C@@]2(C)[C@H]3CC=C4[C@@H](C[C@H](O)C(=O)C4(C)C)[C@]3(C)C(=O)C[C@]12C,7.53% (active)
7,CC1=C2C(=C[C@@](C)(COS(C)(=O)=O)[C@@H]2O)C(=O)[C@](C)(O)C12CC2,3.8% (active)
8,COc1cc(OC)c(S(=O)(=O)N(CCCl)CCCl)cc1C(=O)/C=C/c1ccc(Cl)cc1,31.6%
9,NC1CCc2cc(O)c(O)cc2C1 (stereo not given),41.8%
10,CC1=C(CCC=NNC(N)=O)C2=C(C)C3(CC3)[C@@](C)(O)C(=O)C2=C1,-16.6% (active)
11,CC1=C2C(=C[C@@](C)(COC(=O)c3ccc(S(=O)(=O)F)cc3)[C@@H]2OC(=O)c2ccc(S(=O)(=O)F)cc2)C(=O)[C@](C)(O)C12CC2,0.515% (active)
12,O=C(CCCc1ccc(N(CCCl)CCCl)cc1)OCc1ccccc1,88.6%
13,N#Cc1c(-n2c(Br)c(Br)c3cc(Br)ccc32)[nH]c2c(Br)cc(Br)cc12,-27% (active)
14,CN1C(=O)[C@]23SSC1(C)C(=O)N2[C@H]1Nc2ccccc2C1([C@@]12c4ccccc4N[C@@H]1N1C(=O)C4(C)SS[C@]1(C(=O)N4C)[C@H]2O)[C@@H]3O (stereo not given in full),-45.4% (active)
15,C=C1[C@@H](C)C2[C@H](Cc3ccccc3)NC(=O)[C@]23[C@H](OC(C)=O)/C=C/[C@@](C)(O)C(=O)[C@@H](C)C/C=C/[C@H]3[C@@H]1O (stereo not given in full),45.8%
16,C[C@@H]1C[C@H]2C(=O)O[C@@H](C)C(NC(=O)[C@H](Cc3cc(F)cc(F)c3)NC(=O)Nc3ccc(OS(=O)(=O)F)cc3)C(=O)N3CCC[C@H]3C(=O)N3CCO[C@H](C)[C@H]3C(=O)N[C@@H](CO)C(=O)N2C1 (stereo not given in full),82.9%
17,COC1[C@@H]2C[C@H]3C(C)(C)O[C@@](C/C=C(/C)C(=O)O)(C2=O)[C@]32Oc3c(CC=C(C)C)c4c(c(O)c3C(=O)[C@H]12)C=CC(C)(C)O4 (stereo not given in full),-43.1% (active)
18,C/C=C/CC(C)C(O)[C@H](NC(=O)[C@@H]1CCCN1C(=O)C(C)(C)NC(=O)CCCCCCCCC)C(=O)N[C@@](C)(CC)C(=O)N[C@@H](CCC(N)=O)C(=O)N[C@H](CCC(N)=O)C(=O)NC(C)(C)C(=O)N[C@@](C)(CC)C(=O)N[C@@H](CCC(N)=O)C(=O)N[C@H](CC(C)C)C(=O)N[C@H](CO)CC(C)C (stereo not given in full),101% and 20.9%
19,C/C=C/CC(C)C(O)[C@H](NC(=O)[C@@H]1CCCN1C(=O)C(C)(C)NC(=O)CCCCCCCCC)C(=O)NC(C)(C)C(=O)N[C@@H](CCC(N)=O)C(=O)N[C@H](CCC(N)=O)C(=O)NC(C)(C)C(=O)NC(C)(C)C(=O)N[C@@H](CCC(N)=O)C(=O)N[C@H](CC(C)C)C(=O)N[C@H](CO)CC(C)C (stereo not given in full),4.12% (active) and 4.44% (active)
20,C/C=C\C(=O)O[C@@H]1CC2O[C@@H]3C=C(C)C(=O)C[C@]3(C)[C@]1(C)[C@]21CO1,-5% (active)

row,Compound,growth
1,COc1cc2c(cc1OC)[C@@H]1N(CC2)C(=O)c2ccccc2[C@@]1(C)C(=O)O,101%
2,CC1=C[C@H]2O[C@@H]3C[C@H]4OC(=O)/C=C\C=C\[C@H]([C@@H](C)O)OCC/C(C)=C/C(=O)OC[C@@]2(CC1)[C@]4(C)[C@]31CO1,-18.6% (active)
3,Cc1ccc(CNc2nc3ccc(OC/C(=C/F)CN)cc3o2)cn1,112%
4,CC1=C(CN(O)C(N)=O)C2=C(C)C3(CC3)[C@@](C)(O)C(=O)C2=C1,0.564% (active)
5,CC1=C(CN(O)C(N)=O)C2=C(C)C3(CC3)[C@](C)(O)C(=O)C2=C1,1.38% (active)
6,COC(=O)[C@H]1[C@@H](O)[C@@]2(O)c3c(OC)cc(OC)cc3O[C@@]2(c2ccc(OC)cc2)[C@@H]1c1ccccc1,-3.06% (active)
7,CC(C)=CCc1c2c(c(O)c3c1O[C@]14C(=C[C@@H]5C[C@H]1C(C)(C)O[C@@]4(C/C=C(/C)C(=O)O)C5=O)C3=O)C=CC(C)(C)O2,-72.5% (active)
8,C/C=C/CC(C)C(O)[C@H](NC(=O)[C@@H]1CCCN1C(=O)C(C)(C)NC(=O)CCCCCCCCC)C(=O)N[C@@](C)(CC)C(=O)N[C@@H](CCC(N)=O)C(=O)N[C@H](CCC(N)=O)C(=O)NC(C)(C)C(=O)NC(C)(C)C(=O)N[C@@H](CCC(N)=O)C(=O)N[C@H](CC(C)C)C(=O)N[C@H](CO)CC(C)C (stereo not given in full),38% and 89.3%
9,CC1=C2C(=C[C@@](C)(COC(=O)c3ccc(S(=O)(=O)F)cc3)[C@@H]2O)C(=O)[C@](C)(O)C12CC2,-20.2% (active)
10,C/C=C/CC(C)C(O)[C@H](NC(=O)[C@@H]1CCCN1C(=O)C(C)(C)NC(=O)CCCCCCC)C(=O)N[C@@](C)(CC)C(=O)N[C@@H](CCC(N)=O)C(=O)N[C@H](CCC(N)=O)C(=O)NC(C)(C)C(=O)NC(C)(C)C(=O)N[C@@H](CCC(N)=O)C(=O)N[C@H](CC(C)C)C(=O)N[C@H](CO)CC(C)C (stereo not given in full),100% and 22.1%
11,CCC(C)[C@H]1C(=O)O[C@H](C(C)C)C(=O)N(C)[C@@H](C(C)C)C(=O)O[C@H](C(C)C)C(=O)N(C)[C@@H](C(C)C)C(=O)O[C@H](C(C)C)C(=O)N1C (stereo not given in full),14.6%
12,COc1cc2c(O[C@@H]3OC[C@H](O)[C@H](O)[C@H]3O)c3c(c(-c4ccc5c(c4)OCO5)c2cc1OC)C(=O)OC3,70.3%
13,N#Cc1nc(-c2ccccc2)oc1N1CCC(S(=O)(=O)F)CC1,103%
14,CC1=C2C(=O)[C@](C)(CO)C=C2C(=O)[C@](C)(O)C12CC2,-9.55% (active)
15,C[C@@H]1CCC/C=C/[C@H]2C[C@@H](O)C[C@@H]2[C@@H](O)/C=C/C(=O)O1,11.2%
16,CCCCCCCCCC(=O)N[C@@](C)(CC)C(=O)N1CCC[C@H]1C(=O)N[C@@H](CC(C)C)C(=O)N[C@@](C)(CC)C(=O)N[C@@H](CCC(N)=O)C(=O)N[C@H](CCC(N)=O)C(=O)NC(C)(C)C(=O)NC(C)(C)C(=O)N[C@@H](CCC(N)=O)C(=O)N[C@H](CC(C)C)C(=O)N[C@H](CO)CC(C)C,-77.8% (active) and -78.1% (active)
17,COc1cc2c(O[C@@H]3OC[C@H](OC(C)=O)[C@H](OC(C)=O)[C@H]3O)c3c(c(-c4ccc5c(c4)OCO5)c2cc1OC)C(=O)OC3,1.41% (active)
18,CC1=C[C@H]2O[C@@H]3C[C@H]4OC(=O)/C=C\C=C\[C@H]([C@@H](C)O)OCC[C@@H](C)[C@H](O)C(=O)OC[C@@]2(CC1)[C@]4(C)[C@]31CO1,-7.55% (active)
19,COc1cccc2c1cc([N+](=O)[O-])c1c(C(=O)O)cc3c(c12)OCO3,99.9%
20,CC1=C[C@H]2O[C@@H]3C[C@@H](O)[C@](C)([C@@]2(C)CC1)[C@@]31CO1,20.8%
